# Laboratory results from PubChem BioAssay AID540298 (Southern Research Specialized Biocontainment Screening …, 2011).
# Entries with a potency or affinity are not part of this list. Values without a mark were called inactive. How the calls were made is not given here.
# Test: Vero E6 cell cytotoxicity, dose response, cytotoxicity control (AID 540298)
# Conditions: Vero E6 cells viability; series mostly up to 40 µM; viability: at the top concentration
row,SMILES,viability [%]
1,Cc1ccc(N2C(=O)C(CC(=O)Nc3cccc(F)c3)N(C3CC3)C2=O)cc1 (stereo not given),94.6
2,CC(c1ccccn1)N(CCN(C)C)C(=S)Nc1cccc(F)c1 (stereo not given),99.1
3,COc1ccc(N2CCN(CCCN)CC2)cc1,87.2
4,CCOC(=O)c1c(CN(C)C)oc2cc(CN(C)C)c(O)c(CSc3ccccc3)c12,93
5,CN(C)c1cccc2c(C=C(C#N)C#N)ccc(N(C)C)c12,93.7
